In PubChem BioAssay AID489037 (National Center for Advancing Translational Sciences (NCATS), 2010):
Inconclusive results are not listed. Calls of active or inactive are those of the source. Calls come from the whole dose curve; as a rule, active = well fitted inhibition curve with a large enough effect; inconclusive = small, poorly fitted or top-dose-only effect, or effect the other way; inactive = no such curve, though single readings can be large or run the other way.

Molecular target: Nuclear receptor ROR-gamma (Mus musculus) (UniProt P51450)
Sequence (P51450 whole entry, looked up): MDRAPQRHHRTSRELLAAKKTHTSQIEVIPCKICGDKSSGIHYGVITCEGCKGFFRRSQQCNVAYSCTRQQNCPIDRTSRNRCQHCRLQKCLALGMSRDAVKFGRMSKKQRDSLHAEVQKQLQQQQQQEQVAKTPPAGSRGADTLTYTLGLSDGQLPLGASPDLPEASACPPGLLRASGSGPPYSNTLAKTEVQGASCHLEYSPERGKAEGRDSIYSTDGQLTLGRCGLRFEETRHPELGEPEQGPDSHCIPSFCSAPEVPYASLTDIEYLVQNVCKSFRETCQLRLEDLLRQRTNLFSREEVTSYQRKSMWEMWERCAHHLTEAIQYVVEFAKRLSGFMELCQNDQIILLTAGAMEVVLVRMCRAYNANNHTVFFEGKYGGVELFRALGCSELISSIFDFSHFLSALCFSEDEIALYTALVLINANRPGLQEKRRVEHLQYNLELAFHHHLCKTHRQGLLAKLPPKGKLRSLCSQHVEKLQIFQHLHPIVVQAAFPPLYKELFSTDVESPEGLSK
Test: Secondary confirmation assay for inhibitors of ROR gamma transcriptional activity
Conditions: Drosophila S2 Gal4-RORgamma UAS-luciferase reporter, 20 h
Source text: NIH Molecular Libraries Probe Production Network [MLPCN] NIH Chemical Genomics Center [NCGC] MLPCN Grant: R03 DA026211-01 Assay Provider: Dan Littman, New York University Keywords: NIH Roadmap, MLPCN, MLI, MLSMR, qHTS, NCGC, qHTS, nuclear hormone receptor, retinoic acid-related orphan receptor, ROR gamma Assay Overview: The retinoic acid-related orphan receptor (ROR) gamma is a transcription factor that has a central role in the differentiation of Th17 cells, a subset of T helper cells that secrete the inflammatory cytokines IL-17, IL-17F, and IL-22. Th17 cells have been implicated in graft versus host disease, autoimmune disease and asthma. ROR gamma is induced in naive T helper cells in the presence of TGF-beta combined with IL-6, IL-21, or IL-23, and thereafter directs the expression of the Th17 lineage cytokines. To study the mechanism of action of ROR gamma, an insect cell-based assay was screened. […] Small molecule inhibitors of ROR gamma activity are detected by a decrease in luciferase reporter activity.
Assay Protocol Summary: For screening, 600 cells in 4 uL/well were dispensed into white solid 1536-well plates (Grenier) using a solenoid-based dispenser. […] After addition of 1.5 uL Photinus luciferase detection reagent, the plates were incubated 10 min at ambient temperature and then read by an ViewLux (Perkin Elmer) to detect luminescence. […]

Row | SMILES | Potency
1 | CC1OC(O[C@@H]2C(O)CC(O[C@@H]3C(O)C[C@@H](OC4CC[C@@]5(C)C6CC[C@]7(C)C(C8=CC(=O)OC8)C(O)C[C@@]7(O)[C@H]6CC[C@@H]5C4)OC3C)OC2C)CC(O)C1O (some centres not stated) | 4070 nM (active)
2 | CO[C@H]1[C@@H](O)CC(OC2[C@@H](O)CC(OC3[C@@H](O)C[C@H](OC4CC[C@@]5(C)C(CCC6C5CC(O)[C@]5(C)[C@H](C7=CC(=O)OC7)CCC65O)C4)O[C@@H]3C)O[C@@H]2C)O[C@@H]1C (some centres not stated) | 1820 nM (active)
